Experimental data taken from PubChem BioAssay (EPA / NIEHS).
Activity calls are given as the source filed them. The calls were made as follows: active = hit-call score of the fitted dose curve at least 0.9, where 1 is the maximum; inactive = score below 0.9.

Tests used:
[1] = target: Nuclear respiratory factor 1 (Homo sapiens) (UniProt Q16656); assay: ATG_NRF1_CIS: Attagene CIS-FACTORIAL HepG2 Assay for human Nuclear Respiratory Factor 1 (NRF1) Orphan Gene (AID 2282987); details: HepG2 NRF1 cis-element reporter, Attagene multiplex; actives raise or lower the signal
In short: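 Human hepatoma HepG2 cells carrying transfected promoter-regulated reporter units were incubated with test chemicals for 24 h. Reporter transcripts were measured by RT-PCR plus capillary electrophoresis, and endpoints derived by bidirectional fitting with DMSO as baseline.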

[2] = ATG_NFI_CIS: Attagene CIS-FACTORIAL HepG2 Assay for human Nuclear Factor I (NFI) (AID 2282989); details: HepG2 cis-regulatory reporter, NFI response element transcription; actives raise or lower the signal
In short: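 Cells: human liver HepG2, transiently transfected with promoter-regulated reporter transcription units. Exposure 24 h. Detection: fluorescent RT-PCR products separated by capillary electrophoresis, normalised to DMSO negative control.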

[3] = target: Myc proto-oncogene protein (Homo sapiens) (UniProt P01106); assay: ATG_Myc_CIS: Attagene CIS-FACTORIAL HepG2 Assay for human Myelocytomatosis (Myc) Proto-Oncogene Transcription Factor (AID 2282990); details: HepG2, Attagene cis-reporter transcription factor activity; actives raise or lower the signal
In short: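 Multiplexed cis-reporter transcription in HepG2 cells after 24 h chemical treatment. Reporter mRNA measured by RT-PCR and capillary electrophoresis fluorescence; activity fitted bidirectionally against DMSO control.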

[4] = ATG_NRF2_ARE_CIS: Attagene CIS-FACTORIAL HepG2 Assay for human Nuclear Factor Erythroid 2 Related Factor 2 (NFR2) response to Antioxidant Response Elements (ARE) (AID 2282992); details: HepG2 Attagene ARE/NRF2 reporter, transcription factor activity; actives raise or lower the signal
In short: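 Multiplexed reporter mRNA profiling in HepG2 after a 24 h chemical exposure. Curves fitted in both directions relative to DMSO negative control.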

[5] = BSK_3C_TissueFactor: BioMAP Diversity Plus: 3C Assay for Tissue Factor Biomarker Activity (AID 2282997); details: BioMAP 3C HUVEC, tissue factor biomarker readout; actives raise or lower the signal
In short: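 Dosing of human umbilical vein endothelial cells preceded a 24 h incubation. Tissue Factor was then read by ELISA, with increases and decreases both scored relative to DMSO controls.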

[6] = BSK_3C_uPAR: BioMAP Diversity Plus: 3C Assay for Urokinase-type plasminogen activator receptor (uPAR) Biomarker Activity (AID 2282998); details: BioMAP 3C HUVEC, uPAR biomarker ELISA; actives raise or lower the signal
In short: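 A multiplexed primary-cell system built on human umbilical vein endothelium was used, with chemical present for 24 h before reading. Cell-surface uPAR was detected by ELISA; signal change in either direction counted against DMSO.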

[7] = ATG_NF_kB_CIS: Attagene CIS-FACTORIAL HepG2 Assay for human Nuclear Factor Kappa B (NF-kB) (AID 2282991); details: HepG2 Attagene cis-factorial NF-kB reporter mRNA; actives raise or lower the signal
In short: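 Multiplexed cis-reporter assay in transiently transfected HepG2. 24 h treatment; RNA isolated, RT-PCR, labelled fragments resolved by CE. DMSO baseline.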

[8] = target: Cellular tumor antigen p53 (Homo sapiens) (UniProt P04637); assay: ATG_p53_CIS: Attagene CIS-FACTORIAL HepG2 Assay for human p53 Transcription Factor (AID 2282994); details: HepG2 p53 cis-element reporter, Attagene mRNA; actives raise or lower the signal
In short: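 Multiplexed reporter mRNA assay in human HepG2 liver cells; cis-regulated units report endogenous factor activity. Values come from bidirectional curve fitting against DMSO negative control after 24 h treatment.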

[9] = ATG_Oct_MLP_CIS: Attagene CIS-FACTORIAL HepG2 Assay for human Octamer-Binding Transcription Factor (Oct) (AID 2282993); details: HepG2 Attagene cis-factorial Oct reporter, mRNA; actives raise or lower the signal
In short: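 HepG2, transient MRTU transfection, cis promoter elements; 24 h dosing; RT-PCR/CE fluorescence read-out of reporter mRNA; fit both directions vs DMSO.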

Measured: AC50

Cellular tumor antigen p53 (Homo sapiens), sequence (P04637 whole entry, looked up): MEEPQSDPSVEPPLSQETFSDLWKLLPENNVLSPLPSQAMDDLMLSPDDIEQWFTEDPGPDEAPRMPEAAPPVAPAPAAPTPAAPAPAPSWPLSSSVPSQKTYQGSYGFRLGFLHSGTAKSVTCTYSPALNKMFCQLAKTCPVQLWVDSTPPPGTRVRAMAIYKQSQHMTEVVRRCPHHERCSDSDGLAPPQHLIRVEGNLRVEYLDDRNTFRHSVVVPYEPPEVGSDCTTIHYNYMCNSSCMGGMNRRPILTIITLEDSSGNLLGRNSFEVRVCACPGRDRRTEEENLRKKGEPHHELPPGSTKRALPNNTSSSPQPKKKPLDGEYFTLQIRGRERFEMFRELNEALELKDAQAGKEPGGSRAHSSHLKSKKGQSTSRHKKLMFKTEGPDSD
Nuclear respiratory factor 1 (Homo sapiens), sequence (Q16656 whole entry, looked up): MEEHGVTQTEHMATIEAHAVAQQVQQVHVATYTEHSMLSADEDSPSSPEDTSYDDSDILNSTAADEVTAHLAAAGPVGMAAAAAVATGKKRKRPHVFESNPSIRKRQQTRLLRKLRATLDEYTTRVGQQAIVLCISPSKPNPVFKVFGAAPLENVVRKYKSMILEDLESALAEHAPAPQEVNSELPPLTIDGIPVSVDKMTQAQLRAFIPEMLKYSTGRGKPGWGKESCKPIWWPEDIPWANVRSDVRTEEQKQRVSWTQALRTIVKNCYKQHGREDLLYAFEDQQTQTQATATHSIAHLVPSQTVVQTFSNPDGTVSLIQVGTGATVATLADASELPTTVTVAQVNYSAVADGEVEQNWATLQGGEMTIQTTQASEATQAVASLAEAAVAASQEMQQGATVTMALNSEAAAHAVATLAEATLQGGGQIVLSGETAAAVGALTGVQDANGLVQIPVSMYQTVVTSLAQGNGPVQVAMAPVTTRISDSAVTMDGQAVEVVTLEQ
Myc proto-oncogene protein (Homo sapiens), sequence (P01106 whole entry, looked up): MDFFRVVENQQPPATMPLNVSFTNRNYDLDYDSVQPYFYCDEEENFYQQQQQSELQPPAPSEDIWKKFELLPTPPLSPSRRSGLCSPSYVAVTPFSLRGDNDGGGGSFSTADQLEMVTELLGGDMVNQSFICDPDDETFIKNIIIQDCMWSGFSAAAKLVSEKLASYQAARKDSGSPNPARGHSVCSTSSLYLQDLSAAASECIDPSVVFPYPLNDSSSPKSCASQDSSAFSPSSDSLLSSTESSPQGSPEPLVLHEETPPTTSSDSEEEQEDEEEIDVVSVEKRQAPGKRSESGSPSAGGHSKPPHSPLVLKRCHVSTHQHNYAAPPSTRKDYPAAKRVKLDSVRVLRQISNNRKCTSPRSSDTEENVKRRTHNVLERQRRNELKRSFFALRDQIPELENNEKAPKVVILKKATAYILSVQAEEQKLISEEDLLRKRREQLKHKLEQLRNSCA

CCCSP(=O)(OCC)SCCC
active: [4] 40.9 µM
inactive: [1] | [2] | [3] | [5] | [6]

CCOP(=S)(OCC)SCCSCC
active: [4] 33.7 µM
not listed: [8] | [9]
inactive: all other assays above

Cc1nn(-c2cc(NS(C)(=O)=O)c(Cl)cc2Cl)c(=O)n1C(F)F
not listed: [7] | [8] | [9]
inactive: all other assays above

CCc1cnc(C2=NC(C)(C(C)C)C(=O)N2)c(C(=O)O)c1 (centres undefined)
not listed: [7] | [8] | [9]
inactive: all other assays above

CCCCOC(=O)[C@@H](C)Oc1ccc(Oc2ccc(C#N)cc2F)cc1
not listed: [9]
inactive: all other assays above

CC(Oc1cccc(Cl)c1)C(=O)O (centres undefined)
not listed: [7]
inactive: all other assays above

CCOP(=S)(OCC)Oc1ccc2c(C)c(Cl)c(=O)oc2c1
active: [4] 2.75 µM
not listed: [7] | [8]
inactive: all other assays above

COc1cccc(C(=O)NN(C(=O)c2cc(C)cc(C)c2)C(C)(C)C)c1C
not listed: [8]
inactive: all other assays above

CCOC(=O)COc1cc(-c2nn(C)c(OC(F)F)c2Cl)c(F)cc1Cl
not listed: [8]
inactive: all other assays above

CN1COCN(Cc2cnc(Cl)s2)C1=N[N+](=O)[O-]
not listed: [8]
inactive: all other assays above

CCOP(=S)(Oc1cnc(C(C)(C)C)nc1)OC(C)C (centres undefined)
active: [7] 22.4 µM | [4] 14.1 µM | [5] 31.9 µM | [6] 36.2 µM
inactive: [1] | [2] | [3]

CNC(=O)ON=C(C)SC
not listed: [9]
inactive: all other assays above

CNC(=O)Oc1cccc2c1OC(C)(C)O2
active: [2] 50 µM | [4] 37 µM | [9] 38.5 µM
not listed: [8]
inactive: all other assays above

Nc1nc(N)nc(NC2CC2)n1
not listed: [8]
inactive: all other assays above

CCCOCC(=Nc1ccc(Cl)cc1C(F)(F)F)n1ccnc1
active: [4] 7 µM | [5] 28.8 µM | [6] 31.7 µM
not listed: [9]
inactive: all other assays above

CC1=NNC(=O)N(/N=C/c2cccnc2)C1
not listed: [8]
inactive: all other assays above

CCOP(=S)(OCC)Oc1cc(C)nc(C(C)C)n1
active: [4] 15.9 µM
not listed: [9]
inactive: all other assays above

C#CC(C)(C)NC(=O)c1cc(Cl)cc(Cl)c1
active: [4] 22 µM
not listed: [8] | [9]
inactive: all other assays above

CNc1cnn(-c2cccc(C(F)(F)F)c2)c(=O)c1Cl
active: [4] 17.1 µM | [9] 13.7 µM
not listed: [8]
inactive: all other assays above

CSc1nc(NC(C)C)nc(NC(C)C)n1
active: [4] 10 µM
not listed: [7]
inactive: all other assays above

CCCCSP(=O)(SCCCC)SCCCC
active: [3] 83.2 µM | [4] 18.3 µM | [6] 28.7 µM
inactive: [1] | [2] | [5]

CCOP(=S)(OCC)OC(Cl)C(Cl)(Cl)Cl (centres undefined)
active: [7] 26.4 µM | [4] 50 µM | [9] 29.2 µM
not listed: [8]
inactive: all other assays above

CC1(C(=O)Nc2ccc(O)c(Cl)c2Cl)CCCCC1
active: [4] 8.84 µM
not listed: [8] | [9]
inactive: all other assays above

CC[C@H](C)[C@H]1O[C@]2(C=C[C@@H]1C)C[C@@H]1C[C@@H](C/C=C(\C)[C@@H](O[C@H]3C[C@H](OC)[C@@H](O[C@H]4C[C@H](OC)[C@@H](NC)[C@H](C)O4)[C@H](C)O3)[C@@H](C)/C=C/C=C3\CO[C@@H]4[C@H](O)C(C)=C[C@@H](C(=O)O1)[C@]34O)O2
active: [6] 1.93 µM
not listed: [7] | [8]
inactive: all other assays above

COc1ccc(C(=CC(=O)N2CCOCC2)c2ccc(Cl)cc2)cc1OC
active: [4] 8.76 µM | [9] 13.8 µM | [6] 12.7 µM
not listed: [8]
inactive: all other assays above

CNC(=O)ON=C(SC)C(=O)N(C)C
active: [4] 24.9 µM | [9] 18.9 µM
not listed: [8]
inactive: all other assays above
